# Shown are actives, neighbours in structure and some others; about 21% of the full set was active somewhere.
# Pf growth 96h: Primary qHTS for delayed death inhibitors of the malarial parasite plastid, 96 hour incubation; P. falciparum luciferase reporter growth, 96 h; Potency, µM (top dose mostly 28.7 µM), actives largely listed as inhibitors; hit rate 6.9% among 320,000
#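 Compounds incubated with erythrocytes infected by luciferase-expressing P. falciparum (2% hematocrit, 0.05% parasitemia final) for 96 hours, 37 C in 5% CO2. Growth inhibition scored as decreased luciferase luminescence.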
# Cycloheximide cs: Cycloheximide Counterscreen for Small Molecule Inhibitors of Shiga Toxin. cell reporter, cycloheximide protein synthesis inhibition counterscreen. max response, %. hit rate 12% among 300,000. AID 2314, 2010; in the data active = max response mostly above about 13%, no sharp cut-off; inactive = mostly below about 14%; also: read at 38.3 µM for the half of the compounds with a filed dose
# Shiga inhibitor: A qHTS for Small Molecule Inhibitors of Shiga Toxin; hit rate 9.2% among 290,000; inhibition, % at 38.7 µM; Vero cells, Shiga toxin protein synthesis inhibition reporter; in the data active = inhibition mostly above about 28%, no sharp cut-off; inactive = mostly below about 43%
# Pf growth 48h: Primary qHTS for delayed death inhibitors of the malarial parasite plastid, 48 hour incubation; AID 504832, 2011; hit rate 5.9% among 310,000; Potency, µM (top dose mostly 28.7 µM), hits mostly inhibitors; P. falciparum luciferase growth in erythrocytes, 48 h
#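 Luciferase-expressing parasites in RBCs, 2% Hct / 0.1% parasitemia final; RPMI 1640 + 0.5% Albumax; 37 C, 5% CO2, one generation; luminescence read-out, lower signal = inhibition.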
# NS1 function inh: qHTS Assay for Inhibitors of Influenza NS1 Protein Function. hit rate 0.4% among 270,000. Potency, µM (titrated, usually from 46.1 µM); calls by dose curve; also: actives are rising curves; nearly all actives have a fitted effect of over 50% in size
#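 S. cerevisiae expressing influenza A NS1, grown in glucose, washed, then diluted 1:100 into pH 6.0 -URA galactose medium with 23 nl compound. Growth recovery read as OD600; NS1-free strain serves as control.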
# Sm TGR inh: qHTS Assay for the Inhibitors of Schistosoma Mansoni Peroxiredoxins; purified TGR, DTNB reduction, TNB absorbance 405 nm; Potency, µM (top dose mostly 114 µM), hits mostly inhibitors; hit rate 3% among 360,000; AID 485364, 2010; also: nearly all actives have a fitted effect of over 60% in size
#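 First, TGR (20 nM dispensed) and NADPH were mixed with compound. Second, a 15 min room-temperature incubation followed. Third, further NADPH and then DTNB were added to start the reaction. Finally, TNB absorbance was monitored kinetically.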
# A number is an active result; - = inactive; ? = inconclusive; . = not tested or not shown; [ ] = another dose, or the depositor's remark. Unless noted, calls follow the shape of the dose curve; as a rule, active = well fitted curve in the direction sought with a large enough effect; inconclusive = small, poorly fitted or top-dose-only effect, or another doubt; inactive = no such curve, though single readings can be large; an effect the other way counts as inactive or inconclusive.
SMILES,Pf growth 96h,Cycloheximide cs,Shiga inhibitor,Pf growth 48h,NS1 function inh,Sm TGR inh
Cc1ccc(CNc2ccc3c(c2)OCO3)cc1,-,42,100,?,2.8µM,45µM
Cc1ccc(NC(=O)/C(=C\c2ccc([N+](=O)[O-])cc2)NC(=O)c2ccccc2)cc1,5.2µM,-,-,?,-,-
COc1cccc(CN2CC34CCC(CC3S2(=O)=O)O4)c1 (stereo not given),.,-,-,.,.,.
Cc1cccc(OCC(=O)N/N=C/C=C/c2ccco2)c1,-,-,-,-,-,39.8µM
Cc1ccc(-c2cc(C(=O)Nc3ccncc3)c3ccccc3n2)cc1,1.5µM,.,.,1.7µM,.,-
CCOC(=O)c1c(C)[nH]c(C(=O)CSc2nc(C)cc(C)n2)c1C,?,-,-,?,-,-
CC(=O)c1ccc(NC(=O)CCNC(=O)c2ccc(Cl)cc2)cc1,-,-,-,-,-,-
COc1ccc(/C=N/Nc2cc(C)nc(-n3nc(C)cc3C)n2)cc1,?,-,-,1.5µM,-,-
CCOC(=O)c1c(NC(=O)COc2ccccc2C#N)sc2c1CC(C)(C)NC2(C)C,5.22µM,-,-,11.7µM,-,-
CCOC(=O)CC(=O)CSc1nc2ccccc2c(=O)n1CCc1ccc(S(N)(=O)=O)cc1,.,.,.,.,.,-
O=C(Nc1nc2ccccc2s1)c1cccc(S(=O)(=O)N2CCc3ccccc32)c1,?,14,-,?,-,-
COc1ccccc1N(C)S(=O)(=O)c1ccc(C(=O)OCC(=O)N2CCC2)cc1,-,-,-,-,.,-
CCc1ccc(NC(=O)Cn2c(=O)c3cc(Cl)ccc3n3nncc23)cc1,.,.,.,.,.,-
CCOC(=O)c1c(NC(=O)C2C3CCC(O3)C2C(=O)O)sc(C)c1-c1ccc(C)cc1 (stereo not given),-,-,-,-,-,-
CCC(=O)CC,.,-,-,.,.,.
COc1ccc(-c2ccc(-c3nnn(CC(=O)N4CCOCC4)n3)cc2)cc1,-,23.0,-,-,-,-
Cc1ccc(NC(=O)Cn2c(=O)c3cc(Cl)ccc3n3nncc23)cc1,.,.,.,.,.,-
CSCCC(NS(=O)(=O)c1ccc2c(c1)oc(=O)n2C)C(=O)NCc1ccc(C)cc1 (stereo not given),-,-,-,-,-,-
CCOC(=O)C1(Cc2cccc(OC)c2)CCN(Cc2cccnc2)CC1,-,35,99,-,-,-
Cn1nc(C(C)(C)C)cc1C(=O)Sc1cccc(Br)c1,-,-,-,-,-,12.6µM
Cc1ccc(-c2nnc(SCC(=O)Nc3ccc4c(c3)OCCO4)n2N)cc1,10µM,-,-,-,-,-
COC(=O)c1ccc(OC(=O)c2ccncc2)cc1O,-,-,-,-,-,45µM
COc1ccc(C(=N/O)/C(=N/O)c2ccc(OC)cc2)cc1,-,-,-,-,-,-
Cc1ccc(-c2nc(N3CCOCC3)s[n+]2-c2ccccc2)cc1,-,61.6,85.1,-,-,-
Cc1cc(N2CCN(c3ccccc3)CC2)n2cc(-c3ccccc3)nc2n1,7.4µM,-,-,?,-,-
SMILES,Pf growth 96h,Cycloheximide cs,Shiga inhibitor,Pf growth 48h,NS1 function inh,Sm TGR inh
CN(C)c1ccc(-c2n(C)c3ccccc3[n+]2C)cc1,.,27,52,?,-,-
COc1ccc(S(=O)(=O)CCC(=O)N2CCN(c3ccccc3F)CC2)cc1,-,-,-,-,.,?
O=[N+]([O-])c1ccc(N2CCN(c3ccccc3Cl)CC2)cn1,-,-,-,-,-,-
CCCCN(CC)C(=O)Cn1c(=O)n(-c2ccc(OCC)cc2)c(=O)c2c3c(sc21)CCC3,.,.,.,.,.,-
Cc1ccc(S(=O)(=O)N[C@@H](CC(C)C)C(=O)N2CCC(C(=O)N[C@H](C(=O)O)C(C)C)CC2)cc1,-,-,-,-,-,-
COC(=O)[C@@]1(Cc2ccccc2)[C@H]2c3cc(C(=O)N4CCCC4)n(CCSCCO)c3C[C@H]2CN1C(=O)c1ccccc1,2.3µM,-,-,1.7µM,-,-
O=C(CCS(=O)(=O)c1ccc(Cl)cc1)NCCN1C(=O)S/C(=C\c2ccccc2F)C1=O,-,34,67,-,-,-
CCCCCCN1C(=O)C(O)=C(C(C)=O)C1c1ccccc1[N+](=O)[O-] (stereo not given),?,-,-,-,-,.
Cc1ccc(NC(=O)CSc2nnnn2C)cc1S(=O)(=O)N(C)C,-,17,-,-,-,-
CCOc1ccc(NC(=O)/C(C#N)=C\c2ccc(-c3ccc(Cl)cc3)o2)cc1,.,.,.,.,.,-
COCC(C)NC(=O)c1cc2c(ccc3ccccc32)oc1=O (stereo not given),-,24,22,-,-,-
COc1ccccc1/C=C1\SC(=S)N(CCC(=O)N2CCN(C)CC2)C1=O,-,-,-,12µM,-,-

# Bioassay records: PubChem BioAssay, National Center for Advancing Translational Sciences (NCATS)
